In PubChem BioAssay (NCI) one finds growth inhibition data, which are given here for ten molecules.

The panel holds about 79,000 compounds, 15% with a hit somewhere; the sample as a whole holds those more often. Unmarked numbers belong to inactive results. Active and inactive are the calls of the source. Rule as the data show it: active = growth inhibition above about 70%; inactive = the rest.

Test [1] can be described thus: NCI Yeast Anticancer Drug Screen. Data for the rad50 strain (AID 155).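 Also: 0% = growth of vehicle-only cultures of the same strain.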 The conditions noted are these: S. cerevisiae rad50 strain growth inhibition, active compounds read high. In outline: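 Growth of the mutant yeast was measured after compound exposure and referenced to vehicle-treated cultures.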
Test [2] is described as follows: NCI Yeast Anticancer Drug Screen. Data for the mec2-1 strain (AID 157). Particulars: S. cerevisiae mec2-1 strain, active compounds read high. Put shortly: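 Strain: mec2-1 (DNA repair/cell cycle alteration). Compound exposure, then growth measured; inhibition expressed relative to vehicle.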
Test [3] is described as follows: NCI Yeast Anticancer Drug Screen. Data for the sgs1 mgt1 strain (AID 161).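 Also: 0% = growth of cultures given vehicle only.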 Particulars: S. cerevisiae sgs1 mgt1 strain, active compounds read high. In outline:
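Read-out: growth inhibition vs vehicle controls. Cells: mutant yeast strain deficient in DNA damage repair.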

The nature of test [4]: NCI Yeast Anticancer Drug Screen. Data for the cln2 rad14 strain (AID 165).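 Also: 0% = growth equal to vehicle treated cultures.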 The conditions noted are these: S. cerevisiae cln2 rad14 strain, active compounds read high. Put shortly:
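Compounds are applied to the cln2 rad14 yeast strain, and growth is then compared with that of vehicle-treated cultures to give inhibition.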

Test [5] in a line: NCI Yeast Anticancer Drug Screen. Data for the bub3 strain (AID 167). The conditions noted are these: S. cerevisiae bub3 mutant strain, active compounds read high. Put shortly:
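Whole-cell yeast assay. The mutant strain was incubated with compounds, and growth inhibition was determined by comparison with vehicle-treated cells.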

The nature of test [6]: NCI Yeast Anticancer Drug Screen. Data for the mlh1 rad18 strain (AID 175). The conditions noted are these: S. cerevisiae mlh1 rad18 strain growth inhibition, active compounds read high. Put shortly:
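Read-out is yeast growth inhibition, calculated against vehicle-only controls. The compound was applied to a strain engineered with DNA damage repair alterations.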

[7] abbreviates: at 5.0 µM (retest, dose inferred, filed as 0.5).
[8] abbreviates: at 50.0 µM (retest, dose inferred, filed as 5.0).

As to `Cc1csc2c1C(=O)c1ccsc1C2=O`, the growth inhibition in test [1] (setting [7]) was 54%; in test [1] (setting [8]), 97% (active); in test [1] (at 50.0 µM) it was 88.8% (active); in test [2] (setting [7]), 50%; in test [2] (setting [8]) it was 99% (active); in test [2] (at 50.0 µM), 91.5% (active). Also, the growth inhibition is 72% (active) in test [3] (setting [7]); 99% (active) in test [3] (setting [8]); 92.2% (active) in test [3] (at 50.0 µM); 31% in test [4] (setting [7]); 98% (active) in test [4] (setting [8]); 90.8% (active) in test [4] (at 50.0 µM). The growth inhibition in test [5] (setting [7]) was 86% (active); in test [5] (setting [8]), 98% (active); in test [5] (at 50.0 µM), 91.5% (active); in test [6] (setting [7]), 65%; in test [6] (setting [8]) it was 99% (active); in test [6] (at 50.0 µM) it was 91.1% (active).

For `CCN(CC)CCCC(=O)Nc1cc(OC)cc2cccnc12`, the growth inhibition in test [1] (setting [7]) is 2%; in test [1] (setting [8]), 0%; in test [1] (at 50.0 µM) it was 3.65%; in test [2] (setting [7]), 15%; in test [2] (setting [8]) it was -3%; in test [2] (at 50.0 µM) it was 6.3%. Also, the growth inhibition in test [3] (setting [7]) is 8%; in test [3] (setting [8]), 1%; in test [3] (at 50.0 µM) it was -4.7%; in test [4] (setting [7]), 1%; in test [4] (setting [8]), -1%; in test [4] (at 50.0 µM), -2.55%. For the same molecule, the growth inhibition in test [5] (setting [7]) was 1%; in test [5] (setting [8]), -3%; in test [5] (at 50.0 µM), -1.85%; in test [6] (setting [7]) it was 2%; in test [6] (setting [8]), -1%; in test [6] (at 50.0 µM) it was 13.4%.

Take `O=[N+]([O-])c1cc(C(F)(F)F)cc([N+](=O)[O-])c1N1CCCC(n2cccc2)C1` (stereo not given): the growth inhibition is -11% in test [1] (setting [7]); 21% in test [1] (setting [8]); 34.6% in test [1] (at 50.0 µM); -6% in test [2] (setting [7]); 19% in test [2] (setting [8]); 45.8% in test [2] (at 50.0 µM). Moreover, the growth inhibition in test [3] (setting [7]) is -4%; in test [3] (setting [8]), 26%; in test [3] (at 50.0 µM), 58.3%; in test [4] (setting [7]), 7%; in test [4] (setting [8]) it was 28%; in test [4] (at 50.0 µM) it was 34.1%. In addition, the growth inhibition in test [5] (setting [7]) was -9%; in test [5] (setting [8]) it was 55%; in test [5] (at 50.0 µM) it was 71.2% (active); in test [6] (setting [7]), 1%; in test [6] (setting [8]), 33%; in test [6] (at 50.0 µM), 47.9%.

For `CC1CC(c2ccccc2)(c2ccccc2)C(=O)C(C)N1C` (stereo not given), the growth inhibition in test [1] (setting [7]) is -1%; in test [1] (setting [8]), 22%; in test [1] (at 50.0 µM), 13.6%; in test [2] (setting [7]), -2%; in test [2] (setting [8]), -5%; in test [2] (at 50.0 µM), 29.9%. In addition, the growth inhibition in test [3] (setting [7]) was 0%; in test [3] (setting [8]), -19%; in test [3] (at 50.0 µM) it was 14.2%; in test [4] (setting [7]), -1%; in test [4] (setting [8]), -2%; in test [4] (at 50.0 µM), 28%. The growth inhibition was -4% in test [5] (setting [7]); 10% in test [5] (setting [8]); 72% (active) in test [5] (at 50.0 µM); -3% in test [6] (setting [7]); 7% in test [6] (setting [8]); 25.9% in test [6] (at 50.0 µM).

With `CCCCCCCCCCCCNCCNCCN`, the growth inhibition is 99% (active) in test [1] (setting [7]); 95% (active) in test [1] (setting [8]); 86.7% (active) in test [1] (at 50.0 µM); 99% (active) in test [2] (setting [7]); 100% (active) in test [2] (setting [8]); 89.7% (active) in test [2] (at 50.0 µM). Moreover, the growth inhibition is 25% in test [3] (setting [7]); 96% (active) in test [3] (setting [8]); 91% (active) in test [3] (at 50.0 µM); 84% (active) in test [4] (setting [7]); 97% (active) in test [4] (setting [8]); 85.6% (active) in test [4] (at 50.0 µM). Moreover, the growth inhibition in test [5] (setting [7]) is 61%; in test [5] (setting [8]), 96% (active); in test [5] (at 50.0 µM), 89% (active); in test [6] (setting [7]) it was 100% (active); in test [6] (setting [8]) it was 100% (active); in test [6] (at 50.0 µM), 86.6% (active).

On to `Clc1cc2n[nH]nc2c(Cl)c1Cl`, for which the growth inhibition is -6% in test [1] (setting [7]); 63% in test [1] (setting [8]); 74.8% (active) in test [1] (at 50.0 µM); 6% in test [2] (setting [7]); 84% (active) in test [2] (setting [8]); 95.9% (active) in test [2] (at 50.0 µM). The growth inhibition in test [3] (setting [7]) was 16%; in test [3] (setting [8]), 83% (active); in test [3] (at 50.0 µM), 46.8%; in test [4] (setting [7]), -17%; in test [4] (setting [8]), 65%; in test [4] (at 50.0 µM), 88.7% (active). For the same molecule, the growth inhibition is -13% in test [5] (setting [7]); 48% in test [5] (setting [8]); 85.8% (active) in test [5] (at 50.0 µM); 6% in test [6] (setting [7]); 94% (active) in test [6] (setting [8]); 93.3% (active) in test [6] (at 50.0 µM).

As to `CC1CCC(C(C)(C)c2ccc(O)cc2)CC1` (stereo not given), the growth inhibition was 0% in test [1] (setting [7]); 97% (active) in test [1] (setting [8]); 97.7% (active) in test [1] (at 50.0 µM); -1% in test [2] (setting [7]); 98% (active) in test [2] (setting [8]); 98.2% (active) in test [2] (at 50.0 µM). The growth inhibition in test [3] (setting [7]) was 3%; in test [3] (setting [8]), 98% (active); in test [3] (at 50.0 µM), 98.8% (active); in test [4] (setting [7]), -6%; in test [4] (setting [8]) it was 96% (active); in test [4] (at 50.0 µM) it was 97.6% (active). Further, the growth inhibition is -4% in test [5] (setting [7]); 97% (active) in test [5] (setting [8]); 98.3% (active) in test [5] (at 50.0 µM); -6% in test [6] (setting [7]); 98% (active) in test [6] (setting [8]); 98.3% (active) in test [6] (at 50.0 µM).

In the case of `O=c1c(Cl)c(Cl)oc(Cl)c1Cl`, the growth inhibition was 42% in test [1] (setting [7]); 98% (active) in test [1] (setting [8]); 79.2% (active) in test [1] (at 50.0 µM); 30% in test [2] (setting [7]); 99% (active) in test [2] (setting [8]); 98.3% (active) in test [2] (at 50.0 µM). Also, the growth inhibition is 45% in test [3] (setting [7]); 99% (active) in test [3] (setting [8]); 88% (active) in test [3] (at 50.0 µM); 3% in test [4] (setting [7]); 99% (active) in test [4] (setting [8]); 94.5% (active) in test [4] (at 50.0 µM). Also, the growth inhibition was 43% in test [5] (setting [7]); 99% (active) in test [5] (setting [8]); 98.8% (active) in test [5] (at 50.0 µM); 54% in test [6] (setting [7]); 98% (active) in test [6] (setting [8]); 97.2% (active) in test [6] (at 50.0 µM).

Regarding `OC(c1ccccc1)c1cccc2ccccc12` (stereo not given), the growth inhibition in test [1] (setting [7]) is -1%; in test [1] (setting [8]) it was 47%; in test [1] (at 50.0 µM), 91.3% (active); in test [2] (setting [7]), -5%; in test [2] (setting [8]) it was 14%; in test [2] (at 50.0 µM), 67.3%. The growth inhibition in test [3] (setting [7]) is 20%; in test [3] (setting [8]), 25%; in test [3] (at 50.0 µM), -1.85%; in test [4] (setting [7]) it was -8%; in test [4] (setting [8]), 18%; in test [4] (at 50.0 µM), 44.8%. Besides, the growth inhibition is -1% in test [5] (setting [7]); 30% in test [5] (setting [8]); 67% in test [5] (at 50.0 µM); -1% in test [6] (setting [7]); 25% in test [6] (setting [8]); 43.1% in test [6] (at 50.0 µM).

As to `CC1=CC2N(C=C1)C(c1ccccc1)=NON2c1cc(C)ccn1` (stereo not given), the growth inhibition in test [1] (setting [7]) is -20%; in test [1] (setting [8]), -10%; in test [1] (at 50.0 µM), 24.7%; in test [2] (setting [7]), -23%; in test [2] (setting [8]), 14%; in test [2] (at 50.0 µM), 33%. For the same molecule, the growth inhibition in test [3] (setting [7]) was -1%; in test [3] (setting [8]), 23%; in test [3] (at 50.0 µM), 62.5%; in test [4] (setting [7]), -39%; in test [4] (setting [8]) it was 7%; in test [4] (at 50.0 µM), 25.1%. Besides, the growth inhibition in test [5] (setting [7]) is -44%; in test [5] (setting [8]), -14%; in test [5] (at 50.0 µM) it was 5.7%; in test [6] (setting [7]) it was -34%; in test [6] (setting [8]) it was 38%; in test [6] (at 50.0 µM) it was 68.9%.
